Screening results deposited in PubChem by National Center for Advancing Translational Sciences (NCATS).
Shown are actives, neighbours in structure and some others; about 9.3% of the full set was active somewhere.
HCV inhibitor: qHTS Assay for Inhibitors of Hepatitis C Virus (HCV) | Huh7.5.1 HCVcc-Cre infection, luciferase reporter, 44 h | Potency, µM (top dose mostly 41.8 µM), for the others: at the top dose activity change, negative = inhibition, actives largely listed as inhibitors | 340,000 tested, 3.4% active | AID 651820, 2012; further: potency means the concentration at half of the fitted maximal effect; on the % scale 0 is the no-effect control and ±100 the full control effect
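Infectious HCVcc-Cre (~0.5 moi) was added to cells just after compound, with cells seeded 4 h earlier at 1,000 per well. Luciferase activity after 44 h culture reported infection; substrate was incubated 15 min at room temperature before reading.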
HCMV antiviral: qHTS Assay for inhibitors of the human cytomegalovirus (HCMV). HFF cells, HCMV-luciferase reporter, 72 h; active compounds read low. activity change, negative = inhibition, % at 57.5 µM. 410,000 tested, 4.5% active; in the data active means activity change below about -60%; inconclusive means no clear call, values can overlap the other calls; inactive means above about -39%; further: on the % scale 0 is the no-effect control and ±100 the full control effect
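Inhibition of viral replication was scored as loss of reporter luminescence in HFFs infected with HCMV-luciferase (MOI 1 PFU/cell) for 72 h; compounds tested at 2 doses, normalized to buffer and Salinomycin controls.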
VACV Venus inh: qHTS for Stage-Specific Inhibitors of Vaccinia Orthopoxvirus: Venus Reporter Primary qHTS. Potency, µM (series often up to 36.5 µM), without a hit: at the top dose activity change, negative = inhibition, most hits filed as inhibitors. Vaccinia virus Venus reporter expression, fluorescence. 330,000 tested, 0.46% active; calls by dose curve; tested in A549 cells; further: potency means the concentration at half of the fitted maximal effect; on the % scale 0 is the no-effect control and ±100 the full control effect; nearly all actives have a fitted effect of over 30% in size
FMDV antiviral: High Throughput Screening for Foot and Mouth Disease Virus Antivirals; FMDV antiviral cell-based qHTS; Potency, µM (top dose mostly 57.9 µM), inactives show at the highest dose activity change, negative = inhibition, actives largely listed as inhibitors; 410,000 tested, 1.2% active; AID 1159524, 2015; calls by dose curve; tested in HEK293T cells; further: read-out not given here; potency means the concentration at half of the fitted maximal effect; on the % scale 0 is the no-effect control and ±100 the full control effect; nearly all actives have a fitted effect of over 45% in size
VACV mCherry inh: qHTS for Stage-Specific Inhibitors of Vaccinia Orthopoxvirus: mCherry Reporter Primary qHTS; Potency, µM (doses to about 36.5 µM), without a hit: at the highest dose activity change, negative = inhibition, most hits filed as inhibitors; 310,000 tested, 0.63% active; AID 720579, 2013; Vaccinia virus mCherry reporter infection, fluorescence; calls by dose curve; tested in A549 cells; further: potency means the concentration at half of the fitted maximal effect; on the % scale 0 is the no-effect control and ±100 the full control effect; nearly all actives have a fitted effect of over 35% in size
Sm TGR block: qHTS Assay for the Inhibitors of Schistosoma Mansoni Peroxiredoxins; AID 485364, 2010; purified TGR, DTNB reduction, TNB absorbance 405 nm; Potency, µM (highest dose often 114 µM), for inactives: top-dose activity change, negative = inhibition, actives largely listed as inhibitors; 360,000 tested, 3% active; further: potency means the concentration at half of the fitted maximal effect; on the % scale 0 is the no-effect control and ±100 the full control effect; nearly all actives have a fitted effect of over 60% in size
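TGR 20 nM + NADPH 100 uM (dispensed conc.), cpd preinc 15 min RT; start with NADPH (500 uM addition) then DTNB (15 mM addition). Kinetic TNB absorbance, 405 nm filter. Four-parameter Hill fit across titration.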
HCV confirm: qHTS Assay for Inhibitors of Hepatitis C Virus (HCV): Confirmation Assay for Cherry-picked Compounds; shares compounds with HCV inhibitor; HCVcc-Cre infectious virus cell assay, luciferase, inhibition; Potency, µM (titrated, usually from 41.8 µM), inactives show at the highest dose activity, negative = inhibition, hits mostly inhibitors; 640 tested, 78% active; further: potency means the concentration at half of the fitted maximal effect; nearly all actives have a fitted effect of over 80% in size
HCV cytotox: qHTS Assay for Inhibitors of Hepatitis C Virus (HCV): Cytotoxicity Counterscreen for Cherry-picked Compounds; AID 720576, 2013; HCV host cell line cytotoxicity counterscreen; shares compounds with HCV inhibitor; 640 tested, 22% active; Potency, µM (series often up to 41.8 µM), inactives show top-dose activity change, negative = cytotoxicity, usual class: inhibitors;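 further: potency means the concentration at half of the fitted maximal effect; 44 h compound exposure; on the % scale 0 is the no-effect control and ±100 the full control effect; nearly all actives have a fitted effect of over 55% in size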
* marks the source's active call; other numbers are inactive results; i = inactive; ? = inconclusive; nt = not tested or not shown; ! = not confirmed by another sample; [ ] = dose if it differs, or a comment. Unless noted, the call rests on the fitted dose curve; in most records, active means well fitted curve in the direction sought with a large enough effect; inconclusive means small, poorly fitted or top-dose-only effect, or another doubt; inactive means no such curve, though single readings can be large; an effect the other way counts as inactive or inconclusive.

SMILES	HCV inhibitor	HCMV antiviral	VACV Venus inh	FMDV antiviral	VACV mCherry inh	Sm TGR block	HCV confirm	HCV cytotox
CCc1nc2c(OCC3CCCCC3)cccn2c1N(C=O)Cc1ccc(OC)cc1	nt	21.1	2.1%	-20.1%	5.8%	nt	nt	nt
O=S(=O)(/C(=C\c1ccc(C(F)(F)F)cc1)c1nc2ccccc2[nH]1)c1ccccc1	1.41µM*	nt	?	11.2µM*	?	nt	7.91µM*	-97.1%
CCCC(=O)Nc1cccc(NC(=O)c2cccc([N+](=O)[O-])c2C)c1	7.94µM*	-15.7	-9.6%	?	i	-20.3%	12.5µM*	-16.4%
COCCN(C(=O)COC(=O)c1cc2c(s1)CCC2)c1c(N)n(Cc2ccccc2)c(=O)[nH]c1=O	?	-20.2	-7.2%	-9.7%	-12.9%	-13.6%	-25.8%	28.4%
CC(=O)c1cccc(NS(=O)(=O)c2c(C)noc2C)c1	17.0%	40.4	-3.8%	31.1%	-14.5%	-18.9%	nt	nt
O=Nc1c(O)[nH]c2ccc(F)cc12	-2.6%	-24.1	-25.5%	-7.1%	-6.1%	10.0%	nt	nt
CCN(CC)S(=O)(=O)c1ccc2c(c1)C(=NO)c1cc(S(=O)(=O)N(CC)CC)ccc1-2	4.47µM*	4.3	12.6µM*	20µM*	11.2µM*	7.0%	7.05µM*	?
CCN(CC)CCNC(=S)Nc1ccc2nc(N3CCCC3)cc(C)c2c1	2µM*	-30.5	nt	-11.5%	nt	0.3%	7.05µM*	-23.1%
CCN(CC)c1ccc(NC(=O)/C=C/c2cc(Br)ccc2OC)cc1	?	9.5	?	0.0%	-21.0%	-8.3%	12.5µM*	?
CC(=O)/C(C(=N)N1CCN(Cc2ccccc2)CC1)=C(\C)O	?	-4.8	-3.8%	-10.5%	nt	-18.4%	nt	nt
C#CC1(NC(=O)NCCCC)CCCCC1	10.3%	24.8	-13.1%	11.8%	-5.7%	-5.6%	nt	nt
Cc1ccc(NC(=O)Cn2c(=O)nc(-c3ccccc3)c3ccccc32)cc1	nt	9.5	-7.9%	-0.2%	-14.6%	3.8%	nt	nt
C=C(c1ccc(O)cc1)c1ccc(O)cc1	8.91µM*	-15.3	-28.8%	?	nt	29.7%	14.1µM*	42.4%
CN1CCc2c(sc(NC(=O)c3cc4cc([N+](=O)[O-])ccc4s3)c2C(N)=O)C1	nt	nt	nt	nt	nt	-21.5%	nt	nt
CC(C)Cn1c(N)c(C(=O)CSc2ccccc2)c(=O)n(C)c1=O	?	-29.0	-21.8%	20µM*	?	0.7%	7.91µM*	?
CC(C)(C)C1CCc2c(sc3ncn(N)c(=N)c23)C1 (stereo not drawn)	?	?	nt	?	nt	9.4%	6.28µM*	?
COc1cc(-c2nnc(-c3ccccc3)o2)cc(OC)c1OC	?	26.5	-17.6%	-16.3%	-1.1%	0.2%	14.1µM*	12.1%
CC(C)(C)OC(=O)N1CCC(c2c(C(=O)NCc3ccccn3)cnn2-c2ccccc2Cl)CC1	nt	?	-16.3%	8.9%	-6.4%	5.9%	nt	nt
COc1cc(CCC(=O)Nc2ccc(S(=O)(=O)N3CCOCC3)cc2)cc(OC)c1OC	-13.8%	?	nt	-15.0%	nt	-2.8%	nt	nt
O=C(CN1C2=NCCN2c2ccccc21)C12CC3CC(CC(C3)C1)C2	?	?	?	?	nt	3.9%	28µM*	10.7%
COc1cc(OC)cc(-c2c(C#Cc3ccsc3)c3cc(-c4cnc(OC)nc4)ccc3n2C)c1	-11.0%	-16.3	-8.5%	-28.0%	i	-23.7%	nt	nt
CCOc1cc2c(cc1OCC)C(CC(=O)OC)N(C(=O)Nc1cc(C)cc(C)c1)CC2 (stereo not drawn)	nt	-22.8	-16.8%	-3.0%	i	0.8%	nt	nt
CCN1CCN(c2cc(C)c3cc(NC(=O)c4cc(OC)cc(OC)c4)ccc3n2)CC1	2.24µM*	-89.6*!	-26.4%	14.2%	-28.9%	2.5%	25µM*	22.3µM*
CN1CCN(S(=O)(=O)c2ccc(N(C)Cc3ccc(C(F)(F)F)cc3)c([N+](=O)[O-])c2)CC1	3.16µM*	?	?	?	-22.9%	-10.7%	14.1µM*	28µM*
Nc1ncnc2c1nc(Cl)n2C1OC(CO)C(O)C1O (stereo not drawn)	nt	nt	-27.8%	?	?	nt	nt	nt
SMILES	HCV inhibitor	HCMV antiviral	VACV Venus inh	FMDV antiviral	VACV mCherry inh	Sm TGR block	HCV confirm	HCV cytotox
Cc1cc(=O)n2c3ccccc3n(CC(O)CN3CCCC3)c2c1C#N (stereo not drawn)	2µM*	?	2.0%	nt	10.9%	-1.5%	12.5µM*	-21.7%
COC(=O)N1C(=O)[C@](c2ccccc2)(C(C)C)N1C(=O)OC	13.3%	19.2	-26.3%	-26.4%	?	0.0%	nt	nt
c1cc2c(cc1C1CCCCC1)c1c3n2CCCNC3CCC1 (stereo not drawn)	3.55µM*	-2.7	?	0.0%	1.4%[1.46 µM]	5.5%	28µM*	31.5µM*
O=C1CCc2cc(S(=O)(=O)NCc3ccccc3Cl)ccc2N1	2.5%	9.4	3.6%	26.7%	i	-7.5%	nt	nt
CC1CCCN(C2(O)C(=O)Nc3ccc(Br)cc32)C1 (stereo not drawn)	-3.2%	-6.2	nt	-2.3%	nt	0.0%	nt	nt
Cc1cc2ncn(-c3ncnc4sc5c(c34)CCCC5)c2cc1C	13.1%	-34.0	-14.5%	-13.0%	nt	3.4%	nt	nt
COC(=O)c1c(-c2ccccc2OC)sc2cc3c(cc12)OCO3	?	5.4	-8.4%	-6.2%	i	nt	nt	nt
COc1ccc(N=C2NC(=O)/C(=C/C=C/c3ccccc3)S2)cc1	?	-39.6	-11.7%	-1.4%	-17.4%	-6.1%	nt	nt
Cc1cccc(C(=O)N=c2c(C#N)cc3c(=O)n4cccc(C)c4nc3n2Cc2ccco2)c1	5.62µM*	-31.3	-12.1%	5.5%	-11.1%	44.7µM*	3.96µM*	0.4%
COc1cc(C2NC(=O)NC(O)(C(F)(F)F)C2C(=O)c2ccc(Cl)cc2)ccc1O (stereo not drawn)	20.1%	-30.6	nt	-13.3%	nt	?	nt	nt
COc1cc(C)c(C(=O)Oc2cc(C)c(C(=O)O)c(O)c2)c(O)c1	0.794µM*	38.8	-5.5%	34.1%	7.7%	-0.4%	-9.7%	-12.6%
Cc1c2ccccc2nc2c(F)c(N(C)C)c(F)c(F)c12	-26.3%	15.6	32.1%	35.8%	-7.5%	-25.6%	nt	nt
